# Experimental data taken from the supplement of paper PMC8728848.
# The full list was thinned out, with the strongest signals kept by preference.
# B1: Mcg Light Chain Dimer (Homo sapiens), Q6PIK1 (protein)
# chain: MAGFPLLLTLLTHCAGSWGQSLLTQPPSVSGTPGQRVTISCSGSSSNIGINYVYWYQQIPGTAPKLLISTNDQRPSGVPDRFSGSKSGTSASLAIGGLRSEDEAHYYCAAWDDSMSGPGYAFGTGTKVTVLRQPKANPTVTLFPPSSEELQANKATLVCLISDFYPGAVTVAWKADGSPVKAGVETTKPSKQSNNKYAASSYLSLTPEQWKSHRSYSCQVTHEGSTVEKTVAPTECS
# B2: SLLPI (Mus musculus), Q9D9X8 (protein)
# chain: MGICMSMYTQVLVPVDADGDHHILWSRFYERWGSCFNPCAGLVNCLPPHSSALYLCHRMEARSRAPRRQLCPPGITWLALAYLLSCLLASSKAKVFSRCELAKEMHDFGLDGYRGYNLADWVCLAYYTSGFNTNAVDHEADGSTNNGIFQISSRRWCRTLASNGPNLCRIYCTDLLNNDLKDSIVCAMKIVQEPLGLGYWEAWRHHCQGRDLSDWVDGCDF
# How the values were obtained:
# Assay in all cases: glycan array binding signal (z-score within array); higher = stronger binding
# Details in all cases: glycan notation: IUPAC condensed, linker removed
# [1] = target: Fuc(a1-2)Gal(b1-3)GalNAc(b1-3)Gal
# In short: (§1)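 Glycan array data were curated from 3228 arrays in the Consortium for Functional Glycomics database and kept only where the protein sequence was available. Glycan names were converted to IUPAC-condensed notation, and columns mapping to the same glycan were averaged. The binding signal is a within-array Z-score, averaged across arrays of the same protein sequence at different concentrations or buffers and across linkers. Negative Z-scores can be read as non-binding.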
# [2] = target: Fuc(a1-2)[Gal(a1-3)]Gal(b1-4)Glc
# In short: as §1
# [3] = target: Fuc(a1-2)[GalNAc(b1-3)]Gal
# In short: as §1
# [4] = target: Fuc(a1-3)[Gal3S(b1-4)]GlcNAc6S
# In short: as §1
# Gal(a1-3)Gal(b1-4)Glc = target: Gal(a1-3)Gal(b1-4)Glc
# In short: as §1
# [5] = target: Gal(a1-3)Gal(b1-4)[Fuc(a1-3)]GlcNAc
# In short: as §1
# [6] = target: Gal(b1-3)[GlcNAc(b1-6)]GalNAc
# In short: as §1
# Gal(b1-4)Glc6S = target: Gal(b1-4)Glc6S
# In short: as §1
# [7] = target: Gal(b1-4)GlcNAc(b1-3)Gal(b1-4)GlcNAc
# In short: as §1
# [8] = target: Gal3S(b1-4)[Fuc(a1-3)]Glc
# In short: as §1
# Gal3S4S(b1-4)GlcNAc = target: Gal3S4S(b1-4)GlcNAc
# In short: as §1
# Gal3S6S(b1-4)GlcNAc6S = target: Gal3S6S(b1-4)GlcNAc6S
# In short: as §1
# Gal6S(b1-4)GlcNAc6S = target: Gal6S(b1-4)GlcNAc6S
# In short: as §1
# Man(a1-3)[Man(a1-6)]Man = target: Man(a1-3)[Man(a1-6)]Man
# In short: as §1
# [9] = target: Man(a1-3)[Man(a1-6)]Man(b1-4)GlcNAc(b1-4)GlcNAc
# In short: as §1
# [10] = target: Neu5Ac(a2-3)Gal(b1-3)GalNAc6S
# In short: as §1
# [11] = target: Neu5Ac(a2-3)Gal(b1-3)GlcNAc6S
# In short: as §1
# [12] = target: Neu5Ac(a2-3)Gal(b1-4)GlcNAc6S
# In short: as §1
# [13] = target: Neu5Ac(b2-6)Gal(b1-4)GlcNAc
# In short: as §1
# [14] = target: Neu5Gc(a2-3)Gal(b1-4)[Fuc(a1-3)]GlcNAc
# In short: as §1
# [15] = target: Neu5Gc(a2-6)Gal(b1-4)GlcNAc
# In short: as §1
# Fuc(a1-2)Gal(b1-4)GlcNAc = target: Fuc(a1-2)Gal(b1-4)GlcNAc
# In short: as §1
# [16] = target: Fuc(a1-2)Gal(b1-4)GlcNAc(b1-3)Gal(b1-4)GlcNAc
# In short: as §1
# [17] = target: Fuc(a1-2)Gal(b1-4)GlcNAc6S
# In short: as §1
# [18] = target: Fuc(a1-2)[Gal(a1-3)]Gal(b1-3)GlcNAc
# In short: as §1
# Gal(b1-2)Gal = target: Gal(b1-2)Gal
# In short: as §1
# [19] = target: Gal(b1-3)GlcNAc(b1-2)Man(a1-3)[Gal(b1-3)GlcNAc(b1-2)Man(a1-6)]Man(b1-4)GlcNAc(b1-4)GlcNAc
# In short: as §1
# [20] = target: Gal(b1-3)[Fuc(a1-4)]GlcNAc(b1-3)Gal(b1-4)[Fuc(a1-3)]GlcNAc
# In short: as §1
# [21] = target: Gal(b1-4)GlcNAc(b1-3)[GlcNAc(b1-6)]Gal(b1-4)GlcNAc
# In short: as §1
# Gal3S(b1-3)GlcNAc = target: Gal3S(b1-3)GlcNAc
# In short: as §1
# Gal3S(b1-4)Glc6S = target: Gal3S(b1-4)Glc6S
# In short: as §1
# [22] = target: GlcNAc(b1-3)Gal(b1-3)GalNAc
# In short: as §1
# [23] = target: GlcNAc(b1-4)GlcNAc(b1-4)GlcNAc
# In short: as §1
# [24] = target: GlcNAc(b1-4)GlcNAc(b1-4)GlcNAc(b1-4)GlcNAc(b1-4)GlcNAc
# In short: as §1
# [25] = target: Man(a1-2)Man(a1-2)Man(a1-3)Man
# In short: as §1
# [26] = target: Man(a1-2)Man(a1-3)[Man(a1-2)Man(a1-6)]Man(a1-6)[Man(a1-2)Man(a1-2)Man(a1-3)]Man(b1-4)GlcNAc(b1-4)GlcNAc
# In short: as §1
# [27] = target: Man(a1-2)Man(a1-3)[Man(a1-6)]Man(a1-6)[Man(a1-2)Man(a1-3)]Man(b1-4)GlcNAc(b1-4)GlcNAc
# In short: as §1
# [28] = target: Neu5Ac(a2-3)Gal(b1-4)[Fuc(a1-3)]GlcNAc(b1-6)[Gal(b1-3)]GalNAc
# In short: as §1
# [29] = target: Neu5Ac(a2-6)Gal(b1-4)GlcNAc6S
# In short: as §1
Binder,glycan array binding signal (z-score) [1],glycan array binding signal (z-score) [2],glycan array binding signal (z-score) [3],glycan array binding signal (z-score) [4],glycan array binding signal (z-score) (Gal(a1-3)Gal(b1-4)Glc),glycan array binding signal (z-score) [5],glycan array binding signal (z-score) [6],glycan array binding signal (z-score) (Gal(b1-4)Glc6S),glycan array binding signal (z-score) [7],glycan array binding signal (z-score) [8],glycan array binding signal (z-score) (Gal3S4S(b1-4)GlcNAc),glycan array binding signal (z-score) (Gal3S6S(b1-4)GlcNAc6S),glycan array binding signal (z-score) (Gal6S(b1-4)GlcNAc6S),glycan array binding signal (z-score) (Man(a1-3)[Man(a1-6)]Man),glycan array binding signal (z-score) [9],glycan array binding signal (z-score) [10],glycan array binding signal (z-score) [11],glycan array binding signal (z-score) [12],glycan array binding signal (z-score) [13],glycan array binding signal (z-score) [14],glycan array binding signal (z-score) [15],glycan array binding signal (z-score) (Fuc(a1-2)Gal(b1-4)GlcNAc),glycan array binding signal (z-score) [16],glycan array binding signal (z-score) [17],glycan array binding signal (z-score) [18],glycan array binding signal (z-score) (Gal(b1-2)Gal),glycan array binding signal (z-score) [19],glycan array binding signal (z-score) [20],glycan array binding signal (z-score) [21],glycan array binding signal (z-score) (Gal3S(b1-3)GlcNAc),glycan array binding signal (z-score) (Gal3S(b1-4)Glc6S),glycan array binding signal (z-score) [22],glycan array binding signal (z-score) [23],glycan array binding signal (z-score) [24],glycan array binding signal (z-score) [25],glycan array binding signal (z-score) [26],glycan array binding signal (z-score) [27],glycan array binding signal (z-score) [28],glycan array binding signal (z-score) [29]
B1,-0.611,-1.02,0.344,4.13,-1.04,0.315,-0.568,0.905,-0.321,-0.54,3.63,5.67,0.505,-1.04,-0.305,2.88,1.73,2.96,-0.955,1.2,0.325,,,,,,,,,,,,,,,,,,
B2,0.084,,,3.34,,,,,,1.15,,,,,,,,,,,,-0.019,-0.448,0.445,-0.779,0.362,-0.288,-0.236,-0.03,3.28,3.45,3.21,1.92,-0.401,-0.502,-0.652,0.317,-0.335,3.29
